Assay results from PubChem BioAssay (NCI).
Compounds without any hit were thinned out: in the full panel of roughly 83,000, 20% have a hit.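 Each cell line was grown in a 96-well plate and treated with one concentration of compound for 48 hours. Values below 10 were considered active.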 Unmarked numbers belong to inactive results. The source made the active and inactive calls.

What was measured:
Assay in all cases: NCI-60 one-dose screen, 48 h (100 = growth as untreated, 0 = no growth, -100 = all killed)
Conditions in all cases: 10 µM
NCI-H23 lung = test system: NCI-H23 lung
NCI-H226 lung = test system: NCI-H226 lung
NCI-H460 lung = test system: NCI-H460 lung
NCI-H522 lung = test system: NCI-H522 lung
A549/ATCC NSCLC = test system: A549/ATCC NSCLC
786-0 renal = test system: 786-0 renal
COLO 205 colon = test system: COLO 205 colon
DU-145 prostate = test system: DU-145 prostate
K-562 leukemia = test system: K-562 leukemia
MALME-3M melanoma = test system: MALME-3M melanoma
MDA-MB-231 breast = test system: MDA-MB-231 breast
RXF 393 renal = test system: RXF 393 renal
SF-268 CNS = test system: SF-268 CNS
SF-295 CNS = test system: SF-295 CNS
SF-539 CNS = test system: SF-539 CNS
M14 melanoma = test system: M14 melanoma
HOP-92 NSCLC = test system: HOP-92 NSCLC
UACC-257 melanoma = test system: UACC-257 melanoma

SMILES | growth (NCI-H23 lung) | growth (NCI-H226 lung) | growth (NCI-H460 lung) | growth (NCI-H522 lung) | growth (A549/ATCC NSCLC) | growth (786-0 renal) | growth (COLO 205 colon) | growth (DU-145 prostate) | growth (K-562 leukemia) | growth (MALME-3M melanoma) | growth (MDA-MB-231 breast) | growth (RXF 393 renal) | growth (SF-268 CNS) | growth (SF-295 CNS) | growth (SF-539 CNS) | growth (M14 melanoma) | growth (HOP-92 NSCLC) | growth (UACC-257 melanoma)
CCn1cc(CNc2ccc(C(=O)Nc3ccc4ccccc4c3)cc2)c(C)n1 | 52.9% | 51% | 62.9% | 74.7% | 63.4% | 75.3% | 69.2% | 61.2% | 59.5% | 62.5% | 83.8% | 86% | 76.4% | 64.2% | 83.3% | 45.1% | – | –
COc1ccc(-c2cc(-c3cc(OC)ccc3OC)nc(N)c2C#N)cc1 | 68.8% | 63.7% | 52.5% | 23.6% | – | 66.2% | 57.1% | 96.2% | 89.5% | 36.9% | 56.3% | 70.5% | 40.1% | 64.7% | 57.8% | 79.8% | – | –
O[C@@H]1CO[C@H]2[C@@H]1OC[C@@H]2O | 109% | 109% | – | 111% | 96.9% | 109% | 119% | 108% | 124% | – | 92.5% | 125% | 108% | – | 106% | 103% | 108% | 103%
C=C/C(C)=C/C[C@]1(C)[C@H](C)[C@@H](OC(=O)CCC)[C@H](O)[C@@]23C(=C[C@H](OC)C[C@@H]12)[C@@H](OC(=O)CCC)O[C@H]3OC(C)=O | -15.9% (active) | -52.9% (active) | 2.97% (active) | -80.9% (active) | 12.5% | -79.9% (active) | -53.3% (active) | 14.3% | 10.3% | -63.7% (active) | -62.7% (active) | -89.4% (active) | -8.13% (active) | -59.6% (active) | -74.4% (active) | -45.7% (active) | – | –
CN(C)CCC1(c2ccccc2)CCN(C)C1=O (stereo unspecified) | 103% | 95.7% | – | 86.4% | 105% | 109% | 105% | 107% | 95.2% | 94.8% | 114% | 96.1% | 99.9% | 104% | 103% | 108% | 123% | 104%
CCCCCCCCCCCCCCCCCC[n+]1ccc2c(C)c3c(c(C)c2c1)c1cc(O)ccc1n3CC | 4.06% (active) | 58% | 6.93% (active) | 29.2% | 13.9% | 5.53% (active) | -46.6% (active) | 40.4% | 9.4% (active) | -55.2% (active) | 19% | -7.68% (active) | 4.77% (active) | -1.22% (active) | -21.2% (active) | -2.39% (active) | – | –
Nc1nc(Cl)nc2c1ncn2C1O[C@H](CO)[C@@H](O)[C@@H]1F (stereo partly specified) | -9.12% (active) | 2.75% (active) | – | – | 23.4% | -34.1% (active) | 37.6% | -3.84% (active) | – | 60.9% | 70% | 42.2% | 9.03% (active) | 14.2% | 37.7% | -48.4% (active) | 38.4% | 22.7%
C[C@@H](O)[C@H]1C(=O)N2C(C(=O)O)=C(SC3CN[C@H](C(=O)N(C)C)C3)[C@H](C)[C@H]12 (stereo partly specified) | 97.2% | 99.2% | 102% | – | 96.6% | 103% | 113% | 110% | – | 92.9% | 99.6% | 114% | 105% | 96.2% | 113% | 100% | – | 106%
CCOC(=O)c1sc2ncnc(Nc3ccc4c(cnn4C(=O)Nc4ccccc4)c3)c2c1C | 60.6% | 109% | 49.2% | 64.5% | 56.7% | -2.26% (active) | 70.1% | 64.6% | 91.6% | 32.7% | 37.2% | 55.4% | 66.2% | 98.3% | 19.2% | 63.7% | – | –
COc1cc2c3c(n(C4CCNCC4)c(=O)c2cc1OC)-c1cc2c(cc1C3=O)OCO2 | -59.4% (active) | -43.8% (active) | -66.2% (active) | – | -53.7% (active) | -60% (active) | -83% (active) | -92.8% (active) | -48.8% (active) | -68.4% (active) | -69.1% (active) | -56.4% (active) | -60% (active) | -70.7% (active) | -65.8% (active) | -76.1% (active) | – | –
